Source: PubChem BioAssay AID686978 (National Center for Advancing Translational Sciences (NCATS), 2013)
Out of some 420,000 compounds screened, about 64,000 (15%) were called active. Not shown: some 27% with an inconclusive outcome. Calls follow the shape of the dose curve; as a rule, active = well fitted inhibition curve with a large enough effect; inconclusive = small, poorly fitted or top-dose-only effect; inactive = flat fitted curve, though single readings scatter. The list is a sample of the results.

assay: qHTS for Inhibitors of human tyrosyl-DNA phosphodiesterase 1 (TDP1): qHTS in cells in absence of CPT; conditions: DT40 Tdp1-/- hTDP1 cells, no CPT, ATP luminescence, 48 h; activity change, negative = growth inhibition: at 46.2 µM (top of the series); also: nearly all actives have a fitted effect of over 55% in size
Outline: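 Chicken DT40 Tdp1-/- cells stably complemented with human TDP1 were seeded at 400 cells/well with DMSO in place of 20 nM camptothecin. After compound pinning, cells grew at least 48 hr at 37 °C; viability read by CellTiter-Glo luminescence.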
% is scaled to controls: 0 for no effect and ±100 for the full control effect; potency is read from the fitted curve at half-maximal effect.

Row | SMILES | activity change, negative = growth inhibition | Potency
1 | COc1ccc(Cl)cc1NS(=O)(=O)c1cccc(C(=O)NCC2CCCO2)c1 (stereo not drawn) | -28% (inactive) | 
2 | Cc1n[nH]c(C)c1S(=O)(=O)N1CCCC(C(=O)NCC2COc3ccccc3O2)C1 (stereo not drawn) | -25.9% (inactive) | 
3 | COc1cccc(/C=C2\SC(=S)N(CCCC(=O)N3CCOCC3)C2=O)c1 |  | 18.4 µM (active)
4 | CCCNC(=O)C1CC(=O)N(c2ccc(OCC(=O)Nc3cccc(C)c3C)cc2)C1 (stereo not drawn) | -22% (inactive) | 
5 | CC1CC(C)CN(CC(=O)Nc2ccc(S(N)(=O)=O)cc2)C1 (stereo not drawn) | -2.41% (inactive) | 
6 | Cc1cccc(C(=O)OC(C)CN2CCN(C)CC2)c1 (stereo not drawn) | -23.2% (inactive) | 
7 | CC(O)c1ccc(OCCN(C)c2ccccn2)cc1 (stereo not drawn) | -6.31% (inactive) | 
8 | CC(C)CNC(=O)COC(=O)/C=C/c1ccccc1[N+](=O)[O-] | -0.949% (inactive) | 
9 | O=C1/C(=C\c2ccccc2Cl)SC(=S)N1CCC(=O)N1CCCc2ccccc21 |  | 14.6 µM (active)
10 | CC1CCN(S(=O)(=O)c2ccc3c(c2)N(CC(=O)NCCc2ccccc2)C(=O)CO3)CC1 |  | 20.6 µM (active)
11 | COc1ccc(-c2[nH][nH]c(=O)c2NC(=O)c2ccc([N+](=O)[O-])cc2)cc1 | 4.8% (inactive) | 
12 | COc1ccc(C2=NOC3(CC(=O)N(c4ccc(C)cc4)C3=O)C2)cc1 (stereo not drawn) | -19.9% (inactive) | 
13 | COc1cc(OC)c2ccc(=O)oc2c1C(CCN1CCN(c2ccccc2)CC1)c1ccc2c(c1)OCO2 (stereo not drawn) |  | 16.4 µM (active)
14 | CCc1cc2c(NC(Cc3ccccc3)C(=O)O)ncnc2s1 (stereo not drawn) | 17.1% (inactive) | 
15 | Cc1cc(C)nc(NS(=O)(=O)c2ccc(N3C(=O)C4CCCCC4C3=O)cc2)n1 (stereo not drawn) | 16.2% (inactive) | 
16 | CC1=NN(C(=O)Cc2ccc(C)cc2)C(O)(c2cccnc2)C1 (stereo not drawn) | -17.6% (inactive) | 
17 | COc1ccccc1NC(=O)C1=C(C)NC(=O)NC1c1ccc(C)s1 (stereo not drawn) | -13.6% (inactive) | 
18 | COc1cccc(NC(=O)CSc2nnc(C3CCCCC3)n2N)c1 | -3.98% (inactive) | 
19 | COc1ccccc1NC(=O)C1=C(C)Nc2nc(SCC(=O)c3ccc(C)cc3)nn2C1c1ccccc1C (stereo not drawn) | -25.5% (inactive) | 
20 | COc1ccc(OC)c(C(=O)c2ccc(Cl)cc2)c1 | 2.86% (inactive) | 
21 | Cc1cc(N2CCCC2=O)cc(C)c1S(N)(=O)=O | -1.77% (inactive) | 
22 | CC1C=CCC2C(=O)N(c3cccc(C(=O)N4CCCCCC4)c3)C(=O)C12 (stereo not drawn) | -13% (inactive) | 
23 | NCCCC[C@@H]1NC(=O)[C@H](CCC(=O)O)NC(=O)c2cc([N+](=O)[O-])cc(I)c2NCC[C@@H](C(N)=O)NC1=O | -1.72% (inactive) | 
24 | COc1cccc(N(CC(=O)NC2CCCC2)C(=O)Cn2nnc(-c3ccc(C)cc3)n2)c1 | -25.8% (inactive) | 
25 | CN=c1scc(-c2cc(OC)ccc2OC)n1/N=C/c1c(C)[nH]c2ccccc12 |  | 16.4 µM (active)
26 | Cc1ccc(C(=O)Nc2ccc3[nH]c(=O)c(=O)[nH]c3c2)cc1 | 1.61% (inactive) | 

Row | SMILES | activity change, negative = growth inhibition | Potency
27 | COCOc1cc(O)c(C(=O)/C=C/c2ccc(OCOC)c(OCOC)c2)c(OCOC)c1 |  | 23.1 µM (active)
28 | COC(=O)c1ccc(S(=O)(=O)c2ccc(C(=O)OC)s2)s1 | 0.0322% (inactive) | 
29 | O=C(O)CSCc1ccc(C(=O)O)o1 | 11.8% (inactive) | 
30 | COc1ccc(/C(O)=C2/C(=O)C(=O)N(CC3CCCO3)C2c2ccc(OC)c(OC)c2)cc1 (stereo not drawn) | 5.95% (inactive) | 
31 | CN(C(=O)CN1C(=O)NC(C)(CCc2ccccc2)C1=O)c1ccccc1 (stereo not drawn) | -13% (inactive) | 
32 | COc1ccc(S(=O)(=O)NCc2ccc(C(=O)N(C)Cc3ccco3)cc2)cc1 | -14.6% (inactive) | 
33 | Cn1c(N)c(C(=O)COC(=O)c2ccccc2NCc2ccco2)c(=O)n(C)c1=O | -17.3% (inactive) | 
34 | O=C(O)C1=C[C@H](c2cccs2)C[C@H](OCCCCO)O1 | -2.91% (inactive) | 
35 | CCCCC(=O)N(C)c1c(CC)nc2c(OCc3ccc(Cl)cc3Cl)cccn12 |  | 9.2 µM (active)
36 | O=C(CCS(=O)(=O)c1ccccc1)NC1CCCC1 | 22% (inactive) | 
37 | Cc1ccc(C(=O)/C=C/c2c(C)nn(-c3ccccc3)c2Cl)cc1 |  | 20.6 µM (active)
38 | CC(C)[C@@H](NC(=O)OC(C)(C)C)C(=O)NCC1CCC(C(=O)N[C@@H](Cc2ccccc2)C(=O)O)CC1 (stereo partly drawn) | -10.5% (inactive) | 
39 | O=C(Nc1nnc(-c2ccccc2F)s1)c1ccccc1F | -14.6% (inactive) | 
40 | COc1ccccc1N(C)S(=O)(=O)c1ccc(C(=O)NC2CCCCCC2)cc1 |  | 23.1 µM (active)
41 | Cc1ccc(-n2ncc3c(Nc4cccc(C(=O)O)c4)ncnc32)cc1 | -12.6% (inactive) | 
42 | O=C(COC(=O)Cc1ccccc1F)NCCc1ccccc1 | 4.69% (inactive) | 
43 | COc1ccc(Cl)cc1S(=O)(=O)Nc1cccc(C(=O)O)c1 | -5.98% (inactive) | 
44 | CCOc1ccc(NC(=O)N(CC(C)C)CC(C)C)cc1 | -17.9% (inactive) | 
45 | Cc1ccc(C)c(NC(=O)COC(=O)Cn2c(C)csc2=O)c1 | -18.8% (inactive) | 
46 | Cc1cc(C)c(C#N)c(SCc2ccccc2C(=O)O)n1 | -15% (inactive) | 
47 | CCN(CC)CCNS(=O)(=O)c1ccc(/C=C/C(=O)O)cc1 | -7.55% (inactive) | 
48 | COc1ccc(-c2nnc(SCc3cccnc3)o2)cc1 | -15.2% (inactive) | 
49 | CCNC(=O)CC1C(=O)N(c2ccc(F)cc2)C(=O)N1Cc1ccc(C)cc1 (stereo not drawn) | 2.75% (inactive) | 
50 | COC(=O)C(C)Oc1ccc2c(c1)O/C(=C\c1cccc(Br)c1)C2=O (stereo not drawn) | -24.3% (inactive) | 
51 | CN(C)C(=S)N=c1ssc(=S)n1Cc1ccco1 |  | 1.64 µM (active)
52 | CSc1ccc(S(=O)(=O)N2CCC(C(=O)NCc3ccncc3)CC2)cc1 | -13.1% (inactive) | 

Row | SMILES | activity change, negative = growth inhibition | Potency
53 | O=C(COC(=O)c1cccs1)Nc1ccccc1Cl | -5.92% (inactive) | 
54 | COc1ccccc1CNS(=O)(=O)c1c(C)[nH]c(C)c1C(=O)N1CCCCC1 | -7.77% (inactive) | 
55 | CCN(CC)CCn1cnc2c1c(=O)[nH]c(=O)n2Cc1ccccc1 | -22.4% (inactive) | 
56 | CCOc1ccc(Nc2nc(Cl)nc(N3CCN(c4ccc(OC)cc4)CC3)n2)cc1 |  | 13 µM (active)
57 | Cc1ccc(NS(=O)(=O)c2ccc(-c3coc(C)n3)cc2)c(C)c1 | -28.1% (inactive) | 
58 | COc1ccc(C(C#N)=C2C=CC(=NO)c3ccccc32)cc1 |  | 0.82 µM (active)
59 | CN(CC(=O)O)S(=O)(=O)c1ccc2oc3ccccc3c2c1 |  | inactive
60 | COC(=O)[C@@]12C[C@@H](CC(=O)N3CCC(c4ccccc4)CC3)C(=O)N(Cc3ccccc3)C1=CCC(C)(C)C2 |  | 14.6 µM (active)
61 | O=C(O)c1ccc([N+](=O)[O-])cc1Sc1ccsc1 | -9.07% (inactive) | 
62 | COc1ccc(CCOC(=O)CNC(=O)c2ccc(Cl)cc2Cl)cc1 | 11.6% (inactive) | 
63 | Cc1ccc(C(=O)OC(C)CN2CCOCC2)cc1 (stereo not drawn) | -22% (inactive) | 
64 | CCOC(=O)N1CCN(S(=O)(=O)c2ccc(C(=O)Nc3ccc(F)cc3F)cc2)CC1 |  | 1.64 µM (active)
65 | Cc1ccc2c(=O)cc(C(=O)NCCc3ccc(S(N)(=O)=O)cc3)oc2c1C | -26.4% (inactive) | 
66 | Cc1ccc(N)cc1-n1c(C)ccc1C | -17.2% (inactive) | 
67 | CC/C(=N/Nc1ccccc1)c1cnnc(SC)n1 | 8.67% (inactive) | 
68 | COc1ccc(Br)cc1CN(C)CC(=O)Nc1cc([N+](=O)[O-])ccc1OC |  | 16.4 µM (active)
69 | COc1ccc(-c2csc(C(O)c3cccc(Cl)c3)n2)cn1 (stereo not drawn) |  | 20.6 µM (active)
70 | C/C=C/C(=O)OCC(=O)Nc1ccc(F)cc1Cl | 2.04% (inactive) | 
71 | O=S(=O)(c1ccc(F)cc1)N1CCN(Cc2ccccc2C(F)(F)F)CC1 | -14.4% (inactive) | 
72 | CCCc1nc(N)nc2c1C(=O)CC(C)(C)C2 | -9.4% (inactive) | 
73 | CCOC(=O)c1ccc2[nH]c3c(c2c1)CCCC3NC=O (stereo not drawn) | -16.5% (inactive) | 
74 | CC(=O)c1ccc(NC(=O)c2sc3nc4n(c(=O)c3c2C)CCCCC4)cc1 |  | 13 µM (active)
75 | CCN(CC(=O)Nc1c(F)cccc1F)C(=O)c1ccc(Sc2nncn2C)c([N+](=O)[O-])c1 | -7.64% (inactive) | 
76 | COC(=O)CC(CC(=O)OC)n1cccc1 | -0.736% (inactive) | 
77 | CCOc1ccc(NC(=O)CCNC(=O)c2ccc(Br)cc2)cc1 | -6.82% (inactive) | 
78 | O=C(COc1cccnc1[N+](=O)[O-])Nc1ccc(Cl)cc1F | -10.4% (inactive) | 

Row | SMILES | activity change, negative = growth inhibition | Potency
79 | CC(=O)c1cccc(-n2nnnc2SCC(=O)NNC(=O)C2CCCCC2)c1 | 5.14% (inactive) | 
80 | CC(C)Sc1nc(N)nc2c1ncn2C1OC(CO)C(O)C1O (stereo not drawn) | -19.1% (inactive) | 
81 | CC(C)NC(=O)c1ccccc1S(=O)c1ccccc1C#N (stereo not drawn) | -23.9% (inactive) | 
82 | C/C(=N\NS(=O)(=O)c1ccc(Br)cc1)c1cccs1 | -15.2% (inactive) | 
83 | O=C(Oc1cc(OC(=O)c2ccccc2)c2c(c1)OC(c1ccc(OC(=O)c3ccccc3)c(OC(=O)c3ccccc3)c1)[C@@H](OC(=O)c1ccccc1)C2)c1ccccc1 (stereo partly drawn) | -1.82% (inactive) | 
84 | COc1ccccc1OCc1nnc(SCC(N)=O)n1-c1ccccc1 | -2.24% (inactive) | 
85 | O=C(c1ccncc1)c1ccc([N+](=O)[O-])cc1 | -16.7% (inactive) | 
86 | O=c1c2c(nc3nc[nH]n13)CCC2 | 8.28% (inactive) | 
87 | CCCC(=O)N1CCC(CCC(=O)NC2CC2)CC1 | 3.6% (inactive) | 
88 | CCOC(=O)COc1ccc([N+](=O)[O-])cc1 | -6.06% (inactive) | 
89 | CN1C(=O)/C(=C/C=C2\SCCN2C)OC1=S | -19.2% (inactive) | 
90 | Cc1noc(C)c1CCC(=O)N1CCCC(CO)(Cc2ccccc2)C1 (stereo not drawn) | -5.73% (inactive) | 
91 | Cc1ccc(C)c(NC(=O)C2CCCN(S(=O)(=O)c3cn(C)cn3)C2)c1 (stereo not drawn) | -3.78% (inactive) | 
92 | COc1cc(CNC(=O)c2cc3n(n2)CCCN(Cc2cccc(F)c2)C3=O)cc(OC)c1OC |  | 20.6 µM (active)
93 | COc1ccccc1NC(=O)COC(=O)COc1ccccc1F | -3.57% (inactive) | 
94 | CC1(C)CC(=O)C(C=NCCN2CCN(C(=S)Nc3cccc(Cl)c3)CC2)=C(O)C1 | -14.6% (inactive) | 
95 | O=C(/C=C/c1cccs1)NCc1cccnc1 | -1.9% (inactive) | 
96 | CCc1nc(Nc2ccc(NC(C)=O)cc2)c2oc3ccccc3c2n1 | -17.5% (inactive) | 
97 | COc1cccc(-c2nc(CS(=O)(=O)CC(=O)NCCc3ccc(OC)c(OC)c3)c(C)o2)c1 | -28.5% (inactive) | 
98 | O=C(CC1Oc2ccc(Cl)cc2NC1=O)NCc1ccccc1 (stereo not drawn) | -3.5% (inactive) | 
99 | COc1ccccc1N(CC(=O)Nc1ccc(C(F)(F)F)cc1)S(C)(=O)=O | 4.9% (inactive) | 
100 | O=C(NC(=S)Nc1ccc(NC(=O)c2cccs2)cc1)c1ccc([N+](=O)[O-])cc1 | 2.62% (inactive) | 
101 | CCCOC(=O)c1[nH]c2c(c1C)C(=O)CC(c1cccs1)C2 (stereo not drawn) |  | 0.58 µM (active)
102 | CCSc1nnc(NC(=O)c2cc(=O)c3cc(C)c(C)cc3o2)s1 | -14.3% (inactive) | 
103 | C=CCn1c(SCc2nnc(-c3ccccc3)o2)nnc1C(O)c1ccccc1 (stereo not drawn) | -2.15% (inactive) | 
